# “And” between values parts separate entries of the source, which are not always exact repeats. Equal values may be shown once. In all, about 16,000 compounds went through this assay and about 5,800 (36%) were called active. Not shown: some 23% with an inconclusive outcome. The call rests on the fitted dose curve; in most records, active means well fitted curve in the direction sought with a large enough effect; inconclusive means small, poorly fitted or top-dose-only effect, or effect the other way; inactive means no such curve, though single readings can be large or run the other way. The list shows a part of the results. Where a structure was tested more than once in an assay, its records may differ in their call.
# Molecular target: Cytochrome P450 2C19 (Homo sapiens) (UniProt P33261)
# Experiment: Cytochrome panel assay with activity outcomes
# Conditions: recombinant CYP, pro-luciferin dealkylation, luminescence, p450-cyp2c19; series mostly up to 57.1 µM; activity, negative = inhibition: at the top concentration
# Protocol: The P450 gene superfamily is involved in the metabolism and clearance of xenobiotics. This assay used various human CYP P450 isozymes to measure the dealkylation of various pro-luciferin substrates to luciferin. The luciferin is then measured by luminescence after the addition of a luciferase detection reagent. Pro-luciferin substrate concentration in the assay was equal to its KM for its CYP P450 isozyme. Inhibitors and some substrates limit the production of luciferin, and decrease measured luminescence.
# NCGC Assay Protocol Summary:
# 1, Reagent, 2 uL, Isozyme and Pro-Luciferin
# 2, Library compounds, 23 nl, 40 uM to 0.24 nM dilution series
# 3, Controls, 23 nl, Isozyme specific inhibitor
# 4, Reagent, 2 uL, NADPH regeneration solution
# 5, Incubation time, 60 min, Isozyme specific temperature
# 6, Reagent, 4ul, Detection reagent
# 7, Incubation time, 20 min, Isozyme specific temperature
# 8, Detection, 1 sec, ViewLux luminescent read
# The luciferase-based P450-GloTM Screening Systems were obtained from Promega (Madison, WI) for CYP 1A2 (V9770), CYP 2C9 (V9790), CYP2 C19 (V9880), CYP 2D6 (V9890), and CYP 3A4 Luciferin-PPXE (V9910) and were adapted for 1,536-well microplates and an automated protocol. The control compounds furafylline for 1A2 (F124), sulfaphenazole for CYP 2C9 (S0758), ketoconazole for CYP 2C19 (K1003), quinidine for 2D6 (Q3625), and ketoconazole for 3A4 (K1003) were purchased from Sigma Aldrich (St. Louis, MO). Recombinant P450 enzymes were obtained from baculovirus constructs expressed in insect cells (BD/Gentest).
# Medium-binding white solid Kalypsys plates used. Mixtures kept on ice. 1A2: 10 nM 1A2, 100 uM Luc-ME, 100 mM KPO4; 2C9: 10 nM 2C9, 100 uM Luc-H, 25 mM KPO4; 2C19: 5 nM 2C19, 10 uM Luc-H EGE, 50 mM KPO4; 2D6: 5 nM 2D6, 30 uM Luc-ME EGE, 100 mM KPO4; 3A4: 10 nM, 25 uM Luc-PPXE. All amounts are reflected in their final concentration, working concentration is 2x.
# NADPH regeneration solution: 1.3 mM NADP+, 3.3 mM glucose-6-phosphate, 3.3 mM MgCl2, 0.4 U/mL glucose-6-phosphate dehydrogenase for all isozymes, 200 mM KPO4 for 3A4. Mixture prepared at RT but kept on ice during automated run.
# RT incubation in auxilliary plate hotel for 1A2, 2D6, and 3A4; 37C for 2C9 and 2C19.
# Keywords: P450, CYP1A2, CYP2C19, CYP2C9, CYP2D6, CYP3A4, Luciferase, MLSMR, MLSCN, NIH Roadmap, qHTS, NCGC
# On the % scale 0 is the no-effect control and ±100 the full control effect.
# Chain of Cytochrome P450 2C19 (Homo sapiens) (P33261 whole entry, looked up): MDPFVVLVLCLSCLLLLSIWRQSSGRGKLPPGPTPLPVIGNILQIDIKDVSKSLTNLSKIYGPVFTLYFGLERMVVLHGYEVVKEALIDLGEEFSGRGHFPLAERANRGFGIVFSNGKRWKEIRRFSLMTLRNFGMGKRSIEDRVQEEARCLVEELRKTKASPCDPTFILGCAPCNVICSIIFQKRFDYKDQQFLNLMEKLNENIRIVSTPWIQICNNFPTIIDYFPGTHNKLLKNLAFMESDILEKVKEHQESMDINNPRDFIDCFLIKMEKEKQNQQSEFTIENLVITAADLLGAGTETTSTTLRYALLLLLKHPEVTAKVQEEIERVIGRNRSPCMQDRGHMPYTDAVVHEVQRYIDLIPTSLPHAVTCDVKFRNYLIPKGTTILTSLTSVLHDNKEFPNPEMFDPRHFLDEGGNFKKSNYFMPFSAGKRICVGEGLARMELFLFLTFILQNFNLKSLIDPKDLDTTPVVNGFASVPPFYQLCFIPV
Structure (SMILES),"activity, negative = inhibition",AC50
COc1cc2c3cc1Oc1cc(ccc1O)C[C@@H]1c4c(cc(OC)c(O)c4Oc4cccc(c4)C[C@H]3N(C)CC2)CC[N+]1(C)C,1.07% [at 25.6 µM] (inactive),
NC(N)=Nc1ccc2[nH]c3c(c2c1)C[C@]1(O)[C@@H]2Cc4ccc(O)c5c4[C@]1(CCN2CC1CC1)[C@@H]3O5,-20.9% (inactive),
CC1=C(CC[C@H](C)CO)O[C@@H]2C[C@@H]3[C@H]4CC[C@H]5C[C@@H](O)CC[C@]5(C)[C@@H]4CC(=O)[C@@]3(C)[C@@H]12,-3.33% [at 11.4 µM] (inactive),
C[C@@H](C(=O)OC1C[C@H]2CC[C@@H](C1)N2C)c1ccc(Br)cc1 (some centres undefined),-8.86% (inactive),
CC(C)[C@]1(O)[C@@H](OC(=O)c2ccc[nH]2)[C@]2(O)[C@@]3(C)C[C@@]4(O)O[C@@]5([C@H](O)[C@@H](C)CC[C@]35O)[C@]2(O)[C@]41C,23.6% [at 11.4 µM] (inactive),
NC[C@@H](O)CSP(=O)(O)O,8.63% [at 11.4 µM] (inactive),
COCCn1c(SCc2nc3sc(C(=O)OC)c(C)c3c(=O)[nH]2)nc2ccccc21,,0.708 µM (active)
O=C(O)[C@@H](O)[C@@H](O)[C@@H]1[O][Sb][O][C@@H]1CO,21.2% [at 11.4 µM] (inactive),
Cc1ncc([N+](=O)[O-])n1CCN=[N+]=[N-],21.1% [at 11.4 µM] (inactive),
CC(=O)N1CCC2(CC1)CC(=O)c1cc(OCC(=O)N3CCN(C)CC3)ccc1O2,11.3% (inactive),
O[C@@H](c1cc(-c2ccccc2)nc2c1ccc1ccccc12)[C@@H]1CCCCN1,-42.2% [at 11.4 µM] (inactive),
Cc1ccccc1-c1cncnc1NCCc1cnc[nH]1,,0.0501 µM (active)
C=CCN1CCc2cccc3c2[C@@H]1Cc1ccc(O)c(O)c1-3,-54% (inactive),
COc1cc2ccccc2c2cc([N+](=O)[O-])oc12,-34.1% [at 11.4 µM] (inactive),
N[C@@H]1C=CC=C(C(=O)O)C1,26.3% (inactive),
CCOC(=O)Cn1cc(C(=O)c2ccccc2F)c2ccccc21,,3.55 µM (active)
CC(C)CN1CC2(CCN(C(=O)Oc3ccccc3)CC2)C1,,inactive
CC(C)C(=O)CP(=O)(O)O,8.85% [at 11.4 µM] (inactive),
COC(=O)c1[nH]c2ccc(Br)cc2c1NC(=O)Oc1ccccc1,,11.2 µM (active)
Cc1sc2ccccc2c1CC1=NCCN1,-17.4% (inactive),
COc1cc(CN2CCN(C(=O)COc3ccccc3)CC2)cc(OC)c1OC,-23.4% (inactive),
CC(NCc1ccc(Cl)cc1)C(O)c1ccccc1 (centres undefined),,0.355 µM (active)
O=C(O)Cc1cnc[nH]1,,inactive

Structure (SMILES),"activity, negative = inhibition",AC50
c1csc(CN2CCCC3(CCNCC3)C2)n1,-39.6% (inactive),
C[C@@]12CC[C@H]3[C@@H](CCC4=C(O)C(=O)CC[C@]43C)[C@H]1CCC2=O,-47.2% (inactive),
c1ccc(C2CC2)c(OCC2=NCCN2)c1,-31.6% (inactive),
C[C@@H]1Cc2cc3c(cc2C(c2ccc(N)cc2)=NN1)OCO3,,2 µM (active)
c1cc(CN2CC3(CCNCC3)C2)ccn1,-40.1% (inactive),
NCCSC(c1ccccc1)c1ccccc1,,1.26 µM (active)
COc1cc(C=C(C#N)C#N)cc(O)c1O,13.5% (inactive),
c1cnc(N2CCC3(CCNCC3)CC2)nc1,-11.8% (inactive),
Cc1c2ccncc2c(C)c2c1[nH]c1ccccc12,,3.16 µM (active)
CN1CC[C@@]2(CCCN(C(=O)c3ccncc3)C2)C1,-25.8% (inactive),
CC(C)NC(=O)N1CCC2(CC1)CCN(C(=O)Oc1ccccc1)CC2,,inactive
[N-]=[N+]=NCC(=O)c1c[nH]c(=O)[nH]c1=O,30.9% [at 11.4 µM] (inactive),
CCN=C=NCCCN(C)C,27.1% [at 11.4 µM] (inactive),
c1ccc2c([C@@H]3CCN(CCN4CCOCC4)C3)c[nH]c2c1,23.2% [at 11.4 µM] (inactive),
[N-]=[N+]=CC(=O)CC[C@H](N)C(=O)O,0.0153% [at 11.4 µM] (inactive),
CC(=O)O[C@@H]1CN2CCC1CC2,-13.1% (inactive),
N#CCCN,18.2% (inactive),
CC(C)(C)C(=O)CP(=O)(O)O,34.5% [at 11.4 µM] (inactive),
CN(C)CCCNc1c2c(nc3ccc(Cl)cc13)CCCC2,23.5% [at 11.4 µM] (inactive),
COC(=O)[C@H]1C(=O)c2ccccc2O[C@@](C(=O)OC)(c2ccccc2)[C@@H]1c1ccccc1,-43% [at 11.4 µM] (inactive),
C[C@H](Br)C(=O)c1ccc2cc(Br)c3ccccc3c2c1,-42.1% [at 11.4 µM] (inactive),
NCCc1c[nH]c2ccccc12,-13.2% (inactive),
COc1ccc2cc1Oc1ccc(cc1)C[C@H]1c3cc(c(OC)cc3CCN1C)Oc1c(OC)c(OC)cc3c1[C@@H](C2)N(C)CC3,-36.6% [at 11.4 µM] (inactive),

Structure (SMILES),"activity, negative = inhibition",AC50
CC[C@@](O)(C(=O)O)c1cc2n(c(=O)c1CO)Cc1cc3ccccc3nc1-2,16.3% [at 11.4 µM] (inactive),
c1ccc2sc(C3(N4CCCCC4)CCCCC3)cc2c1,-26.2% (inactive),
C=CCN1C[C@H](C)N([C@H](c2ccc(C(=O)N(CC)CC)cc2)c2cccc(OC)c2)C[C@H]1C,,inactive
O=C(O)c1ccccc1-c1c2cc(Br)c(=O)cc-2oc2[c]([Hg])c(O)c(Br)cc12,,3.16 µM (active)
COC(=O)[C@H]1[C@H](c2ccccc2)C(=O)[C@@]2(O)c3ccccc3O[C@@]12c1ccccc1,-15.7% [at 11.4 µM] (inactive),
c1ccc(CN2CCC3(CCNCC3)CC2)cc1,,5.01 µM (active)
Clc1cc(I)cc(Cl)c1NC1=NCCN1,-0.585% (inactive),
C[C@]12CCC3c4ccc(OCC(=O)O)cc4CCC3C1CCC2=O (some centres undefined),29.2% [at 11.4 µM] (inactive),
CC[C@@]1(O)C(=O)OCc2c1cc1n(c2=O)Cc2cc3ccccc3nc2-1,,inactive and 20 µM (active)
N[C@H](Cc1o[nH]c(=O)c1Cl)C(=O)O,,1.26 µM (active)
C=C[C@@H]1CN2CC[C@H]1C[C@H]2[C@H](O)c1ccnc2ccccc12,44.5% [at 11.4 µM] (inactive),
O=C(O)CN1C(=O)CN=C(c2ccccn2)c2cc(Cl)ccc21,33.4% [at 11.4 µM] (inactive),
CC(C)c1ccc(C(O)(C(=O)O)c2ccc(C(C)C)cc2)cc1,21.5% [at 11.4 µM] (inactive),
O=C(CCN1CC2CCC(CC2)C1)c1cccs1,-19% [at 11.4 µM] (inactive),
CC1(C)[C@@H]2CC[C@]1(C)CN(CCC[N+](C)(C)C)C2,6.07% [at 11.4 µM] (inactive),
CC1=NN(c2ccc(S(=O)(=O)O)cc2C)C(=[OH+])[C@H]1N=Nc1cc(S(=O)(=O)O)ccc1C(=O)O.O.[Cr],33.2% [at 11.4 µM] (inactive),
CN(C)CCN(C)CCc1ccc(Cl)c(Cl)c1,,10 µM (active)
N[C@H](C(=O)O)c1cc(=O)[nH]o1,-5.58% (inactive),
CN1[C@@H]2CC[C@H]1CC(OC(=O)c1cc(Cl)cc(Cl)c1)C2 (some centres undefined),-36.3% (inactive),
COc1ccc(C2NCc3ccc4c(c3-n3cccc32)OCO4)cc1OC (centres undefined),,3.16 µM (active)
C(#CCN1CCCC1)CN1CCCC1,-1.49% [at 25.6 µM] (inactive),
C[C@]12CC[C@H]3c4ccc(O)cc4CC[C@@H]3[C@H]1CC[C@@H]2OC(=O)CCc1ccccc1,-66% [at 11.4 µM] (inactive),
C[C@@H](COc1ccccc1)N(CCCl)Cc1ccccc1,,10 µM (active)

Structure (SMILES),"activity, negative = inhibition",AC50
N=C1c2ccccc2CN1NC(=O)c1ccc(Cl)cc1,1.92% (inactive),
C[C@@]12CC[C@H](O[C@@H]3O[C@H](CO)[C@@H](O)[C@H](O)[C@@H]3O)C[C@@H]1CC[C@H]1[C@H]2CC[C@@]2(C)[C@@H](C3=CCOC3=O)CC[C@]12O,22.6% [at 11.4 µM] (inactive),
O=C(NCCN1CCN(C(=O)C(c2ccccc2)c2ccccc2)CC1)C(=O)Nc1ccccc1,,25.1 µM (active)
COc1ccccc1CC1C(=O)C2CCN1CC2 (centres undefined),,inactive
CCN(CC)CCn1ncc2c(N)ncnc21,-2.72% [at 11.4 µM] (inactive),
N#C/C(=C\c1ccc(O)c(O)c1)C(=O)NCCCNC(=O)/C(C#N)=C/c1ccc(O)c(O)c1,,inactive
CC[C@]1(OC(=O)CN)C(=O)OCc2c1cc1n(c2=O)Cc2cc3ccccc3nc2-1,17% [at 11.4 µM] (inactive),
CC(C)COC(=O)OCN1C(=O)CN(CCN2CC(=O)N(COC(=O)OCC(C)C)C(=O)C2)CC1=O,1.24% (inactive),
CN1C(=O)C(=Cc2ccc(N3CCCCCC3)o2)C(=O)N(C)C1=S,,2.24 µM (active)
O=C1CCCCCC1C1(O)C(=O)Nc2ccc(Br)cc21 (centres undefined),,4.47 µM (active)
O=[N+]([O-])c1cc(O)c(O)c([N+](=O)[O-])c1,-35.3% (inactive),
Cc1cc(Cc2cc(C)c(N)cc2N)c(N)cc1N,-42.7% [at 11.4 µM] (inactive),
CN(C)CCC(=O)[C@@]1(O)CC[C@H]2[C@H]3CC=C4C[C@@H](O)CC[C@]4(C)[C@H]3CC[C@]21C,13.6% [at 11.4 µM] (inactive),
CN(N=O)C(=O)N[C@H]1C(O)OC(CO)[C@@H](O)[C@H]1O (some centres undefined),,7.94 µM (active)
CC[N+](CC)(CC)CCOc1cccc(OCC[N+](CC)(CC)CC)c1OCC[N+](CC)(CC)CC,-7.51% (inactive),
NNC(N)=O,27.4% (inactive),
C/C=C1\C[C@H](C)[C@@](O)(CO)C(=O)OCC2=CCN3CC[C@@H](OC1=O)[C@@H]23,-42% [at 25.6 µM] (inactive),
C[C@@]12C=CC(=O)C=C1CC[C@@H]1C2=CC[C@]2(C)[C@@H]1CC[C@H]2C(=O)CN1CCN(c2cc(N3CCCC3)nc(N3CCCC3)n2)CC1,-31% (inactive),
CNC(=O)Oc1ccc2c(c1)[C@@]1(C)CCN(C)[C@@H]1N2C,33.5% [at 25.6 µM] (inactive),
CO[C@H]1C=C2CCN(C)[C@@H]2[C@@H]2c3cc4c(cc3C(=O)O[C@H]21)OCO4,-44.6% [at 25.6 µM] (inactive),

# Reference: PubChem BioAssay AID1851 (National Center for Advancing Translational Sciences (NCATS), 2009)
